SMILES strings stand for the structures. This is part of a sample that, as a whole, favours compounds with a hit. Of some 83,000 tested, about 20% had one in any assay.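 The endpoint reported here, percent growth, reads 100 for growth as untreated, 0 for no net growth and -100 for all cells dead.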 Values without a mark were called inactive. Activity calls are given as the source filed them. How the source made its calls: active means growth percent below 10; inactive means the rest.

The results in this text go back to PubChem BioAssay (NCI).

Holding throughout (experiment): NCI-60 one-dose screen, 48 h (100 = growth as untreated, 0 = no growth, -100 = all killed)
In assay [1] the test system is SK-MEL-2 melanoma. The following applies: 10 µM unless noted.
The subject of assay [2] is EKVX NSCLC. The following applies: 10 µM unless noted.
Assay [3] concerns SN12C renal. The following applies: 10 µM unless noted.
For assay [4], the system named is UO-31 renal. The following applies: 10 µM unless noted.
Assay [5] has as its system TK-10 renal. To be noted: 10 µM unless noted.
The subject of assay [6] is ACHN renal. The following applies: 10 µM unless noted.
The test system of assay [7] is CAKI-1 renal. The following applies: 10 µM.
Assay [8] relates to A498 renal. The following applies: 10 µM unless noted.
Assay [9] has as its system CCRF-CEM leukemia. The following applies: 10 µM unless noted.
In assay [10] the test system is MOLT-4 leukemia. To be noted: 10 µM unless noted.
Assay [11] relates to SR leukemia. To be noted: 10 µM unless noted.
Assay [12] has as its system RPMI-8226 leukemia. The following applies: 10 µM unless noted.
Assay [13] deals with OVCAR-8 ovarian. To be noted: 10 µM unless noted.
The subject of assay [14] is OVCAR-5 ovarian. The following applies: 10 µM unless noted.
Assay [15] relates to OVCAR-4 ovarian. To be noted: 10 µM unless noted.
Assay [16] deals with SK-OV-3 ovarian. To be noted: 10 µM unless noted.
Assay [17] concerns IGROV1 ovarian. To be noted: 10 µM unless noted.
For assay [18], the system named is OVCAR-3 ovarian. To be noted: 10 µM unless noted.
Assay [19] relates to HS 578T breast. The following applies: 10 µM unless noted.
For assay [20], the system named is NCI/ADR-RES ovarian. To be noted: 10 µM unless noted.

Turning to `O=C1NC(=O)/C(=C/c2ccc(OCc3cc4ccccc4nc3Cl)cc2)S1`, the growth in assay [1] is 112%; in [2], 99.3%; in assay [3], 95.9%; in [4], 80.6%; in [5], 110%; in assay [6], 92.8%. The growth in assay [7] was 97.1%; in assay [8], 100%; in [9], 88.9%; in assay [10], 101%; in assay [11] it was 91%; in [12], 78.7%. Moreover, the growth was 99% in assay [13]; 114% in assay [14]; 93.5% in [15]; 109% in assay [16]; 108% in assay [17]; 104% in [18]. Further, the growth in assay [19] is 111%; in assay [20] it was 100%.
Take `COc1ccc(N)cc1C(=O)Nc1cccc(-c2cc(=O)c3c(OC)c(OC)c(OC)cc3o2)c1`: the growth in assay [1] was 89.1%; in assay [2], 84.8%; in assay [3], 49.7%; in [4], 29.4%; in [5], 81.5%; in assay [6] it was 52.3%. The growth in assay [7] is 43.1%; in assay [8], 63.1%; in assay [9], 34%; in assay [10] it was 48.2%; in assay [11], 40.9%; in [12], 35.4%. The growth in assay [13] is 56.4%; in [14], 94.8%; in assay [15] it was 81.5%; in [16], 119%; in assay [17] it was 51.3%; in assay [18], 65.5%. Also, the growth in assay [19] is 58.3%; in assay [20], 60.7%.
As to `COc1ccc(/C=N/Nc2nc(N/N=C/c3ccc(OC)cc3O)nc(N3CCOCC3)n2)c(O)c1`, the growth was 82.6% in [1]; 46.6% in assay [2]; 75.1% in [3]; 11.2% in assay [4]; 78.1% in assay [5]; 27.9% in assay [6]. For the same compound, the growth is 37.9% in assay [7]; 66.8% in assay [8]; 27.1% in [9]; 35.3% in [10]; 27.4% in assay [11]; 41.7% in [12]. For the same compound, the growth in assay [13] is 69.1%; in assay [14], 68.1%; in assay [15], 63.1%; in assay [16], 89.1%; in assay [17], 51.1%; in assay [18] it was 19.1%. For the same compound, the growth is 77.7% in [19] and 23.1% in assay [20].
As to `O=C(/C=C1\C=CN(CCCCCCF)c2ccccc21)n1ccc2ccccc21`, the growth is 111% in assay [1]; 79% in assay [2]; 90.5% in assay [3]; 71.5% in assay [4]; 115% in assay [5]; 97.4% in assay [6]. Moreover, the growth in [7] is 86.5%; in assay [8], 96.3%; in assay [9], 96.1%; in assay [10] it was 106%; in assay [11], 85.8%; in assay [12], 74.7%. For the same compound, the growth is 101% in assay [13]; 99.3% in assay [14]; 81.9% in assay [15]; 98.8% in [16]; 67.6% in assay [17]; 100% in assay [18]. The growth in assay [19] is 96.7%; in assay [20], 105%.
`O=C(CN1C(=O)S/C(=C\c2ccccc2)C1=O)Nc1ccc(C(=O)/C=C/c2cc3ccccc3nc2Cl)cc1`: the growth in [1] is 83.1%; in assay [2], 65.3%; in [3] it was 91.2%; in assay [4] it was 57.7%; in assay [5] it was 84.9%; in assay [6], 83%. Moreover, the growth was 64.1% in [7]; 86% in [8]; 77.2% in assay [9]; 51.4% in [10]; 42.4% in assay [11]; 26.2% in [12]. Besides, the growth in assay [13] was 81.9%; in [14] it was 99.5%; in assay [15] it was 41.9%; in [16], 82.5%; in assay [17], 80.4%; in assay [18], 85.6%. For the same compound, the growth in assay [19] was 96.1%; in [20], 88.8%.
For `O=C(/C=C1\C=CN(CCCCO)c2ccccc21)n1ccc2ccccc21`, the growth in assay [1] is 101%; in [2], 89.6%; in assay [3], 98.7%; in assay [4] it was 74.3%; in [5] it was 117%; in [6], 93.7%. The growth in assay [7] is 85.7%; in assay [8], 117%; in assay [9] it was 102%; in assay [10], 102%; in [11], 123%; in assay [12] it was 109%. Moreover, the growth in assay [13] is 97.3%; in assay [14], 102%; in [15], 107%; in [16], 97.6%; in [17], 89.2%; in assay [18], 111%. For the same compound, the growth was 98.7% in assay [19] and 105% in assay [20].
Regarding `COc1cc(/C=N/n2cnc3oc(-c4ccccc4)cc3c2=N)cc(CN2CCCC2)c1O`, the growth in assay [1] was 113%; in [2] it was 97%; in [3], -78.8% (active); in assay [4], 9.45% (active); in assay [5], 114%; in assay [6] it was 75.9%. Besides, the growth was 62.7% in [7]; 85.7% in assay [8]; -2.49% (active) in [9]; 6.5% (active) in assay [10]; 27.4% in [11]; -42.2% (active) in assay [12]. Also, the growth in assay [13] is -22.2% (active); in assay [14], 99%; in [15], -49.7% (active); in assay [16], 93.9%; in assay [17], -62.8% (active); in assay [18], 104%. Further, the growth in [19] is 63.6%; in [20], 16.6%.
Consider `NNC(=O)c1sc2nc(-c3cnccn3)cc(-c3cccs3)c2c1N`, for which the growth in assay [1] is 102%; in assay [2], 86.8%; in assay [3] it was 95.5%; in assay [4], 75.9%; in assay [5] it was 118%; in assay [6] it was 95.4%. Moreover, the growth in [7] is 87.6%; in assay [8], 79.5%; in [9], 62.7%; in [10], 77%; in [11] it was 86.5%; in assay [12] it was 107%. Further, the growth in assay [13] is 93.8%; in assay [14], 99.1%; in [15] it was 74.4%; in assay [16], 92.1%; in assay [17] it was 89.5%; in assay [18] it was 84.5%. The growth in [19] was 119%; in [20], 105%.
